Shown are actives, neighbours in structure and some others; about 4.2% of the full set was active somewhere.
S1P4 antagonist – human S1P4 receptor antagonism; S1P4-expressing cells, antagonist mode, reporter read-out; O95977; 220,000 compounds, 0.26% hits; inhibition, % at 4.98 µM; in the data active means inhibition above about 29%;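 further: 0% = wells stimulated with agonist and 100% = vehicle wells without agonist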
Target sequence (O95977 whole entry, looked up): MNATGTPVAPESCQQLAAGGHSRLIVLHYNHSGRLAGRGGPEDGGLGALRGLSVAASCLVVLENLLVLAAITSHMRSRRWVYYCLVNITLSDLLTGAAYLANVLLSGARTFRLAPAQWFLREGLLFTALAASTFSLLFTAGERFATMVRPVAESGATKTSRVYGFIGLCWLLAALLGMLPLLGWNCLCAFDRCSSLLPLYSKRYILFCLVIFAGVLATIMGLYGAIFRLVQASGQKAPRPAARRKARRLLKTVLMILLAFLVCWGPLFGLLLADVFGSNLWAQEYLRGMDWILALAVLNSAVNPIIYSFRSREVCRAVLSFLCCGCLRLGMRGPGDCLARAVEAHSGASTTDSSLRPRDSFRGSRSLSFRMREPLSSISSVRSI
Hsp70 act – Hsp70 transcriptional activation, primary screen. 200,000 compounds, 0.04% hits. HeLa Hsp70 promoter luciferase reporter, luminescence; scaled: vehicle 0, proteasome-inhibitor control 100%. activation, % at 10 µM;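 active means activation above the mean across all tested compounds plus 3 SD, cutoff set per campaign, cut at about 5.5% in these data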;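 further: 100% = MG132 at 30 µM as the positive control and 0% = DMSO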
S1P4 ag – human S1P4 receptor agonism | activation, % at 4.98 µM | 220,000 compounds, 0.35% hits | AID 1509 | S1P4-expressing cell line, agonist reporter assay; in the data active means activation above about 11%;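 further: 0% = DMSO vehicle and 100% = reference agonist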
CHOP inhibitor – inhibitors of CHOP induction in ER stress response; CHO-K1 CHOP-promoter luciferase, tunicamycin-induced, 15-18 h; inhibition, % at 10 µM; 220,000 compounds, 3.8% hits; AID 2732;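 active means compounds that reduced the stress-induced luciferase reporter signal by more than about 70% of percent inhibition, limit read from the data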;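 further: 0% = tunicamycin plus vehicle and 100% = wells without tunicamycin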
* marks the source's active call; other numbers are inactive results; · = no result given.

SMILES	S1P4 antagonist	Hsp70 act	S1P4 ag	CHOP inhibitor
O=C1C2C3C=CC(CC3)C2C(=O)N1/N=C/c1c(O)ccc2ccccc12 (stereo unspecified)	-0.5	0.0	1.6	71.6*
OC(COCc1ccc(Cl)cc1)CN1CCN(CC(O)COCc2ccc(Cl)cc2)CC1 (stereo unspecified)	9.0	-0.6	-3.4	88.1*
CCCCOC(=O)Nc1ccc(C)c(Cl)c1	-14.8	0.1	0.5	42.8
CC(C)Cc1cc(C(=O)N2CCC(N3CCC(C(=O)N4CCOCC4)CC3)CC2)n[nH]1	-19.4	-0.2	1.9	1.4
CCCCCCCc1nc2c(=O)n(C)c3ccccc3c2o1	-9.2	-0.4	0.1	88.8*
CCOc1ccc(-c2nc(CSCC(=O)NC3CCCc4ccccc43)c(C)o2)cc1 (stereo unspecified)	-8.9	-0.3	0.9	86.8*
CCc1ccc(-c2nc(CSCC(=O)N3CCN(c4ccccn4)CC3)c(C)o2)cc1	-8.2	-0.3	0.6	86.0*
COC(=O)c1ccc2c(=O)n(CCCCCC(=O)O)c(=S)[nH]c2c1	14.1	-0.1	0.9	73.3*
CCOc1ccc(-c2csc(NNC3=NCCCCC3)n2)cc1	-1.4	-0.2	2.0	75.0*
O=C(Cn1cc([N+](=O)[O-])cn1)Nc1cccnc1	-16.5	-0.1	0.0	25.2
CC1=NN(c2ccccc2)C(=O)C1C=Nc1ccc(N(C)C)cc1 (stereo unspecified)	-3.1	·	0.3	-11.1
CCOC(=O)C1=C(N)Oc2cc(O)ccc2C1c1ccc([N+](=O)[O-])cc1 (stereo unspecified)	4.6	-0.2	1.1	94.3*
c1ccc(C2OCC3(CO2)COC(c2ccccc2)OC3)cc1 (stereo unspecified)	-1.6	0.0	-1.1	2.2
C#CCn1cc(/C=N/NC(=O)COc2cccc3cccnc23)c2ccccc21	-23.8	-0.2	-0.7	103.1*
O=C(Nc1scc(-c2ccccc2)c1C(=O)O)c1ccco1	-21.9	-0.5	-1.6	73.4*
O=C(NC1CCCCC1)N1CCSC1=Nc1ccccc1	3.3	-0.6	1.3	89.0*
COc1ccc2[nH]c(C)c(C(=O)CN(C)C)c2c1	-12.4	0.1	1.8	0.6
CCc1ccc2nc(N3C(=O)C(O)=C(C(=O)c4ccco4)C3c3cccs3)sc2c1 (stereo unspecified)	-4.8	-0.2	-1.9	80.2*
CCOC(=O)c1c(CN2CCCCC2)n(C)c2cc(Br)c(OC)cc12	-34.7	0.0	2.8	46.5
C/C(=N/NC(=O)CNc1ccc(Cl)cc1C)c1ccc(C)cc1	-1.6	-0.4	0.0	86.9*
CCOC(=O)c1cn2nc(N3CCCCC3)ccc2n1	-2.0	·	-0.5	39.2
Cc1ccc(Nc2cc(C)nn2-c2nc(C)cc(C)n2)cc1	-18.9	0.5	-1.5	-88.4
Cc1cccc(NC(=O)Cn2c(O)c(N=NC(=O)c3ccncc3)c3ccccc32)c1	8.5	-0.2	0.2	83.9*
COc1cccc(CNC2CCCc3ccccc32)c1OC (stereo unspecified)	-1.2	-0.3	0.3	17.6
N#Cc1c(NC(=S)NC(=O)c2ccccc2)sc2c1CCC2	-10.9	-0.5	1.9	60.5
SMILES	S1P4 antagonist	Hsp70 act	S1P4 ag	CHOP inhibitor
COc1cc(CNCCO)cc(Br)c1OCc1ccccc1Cl	13.5	-0.3	9.5	-30.1
Oc1ccc2ccccc2c1N=Nc1ccccc1F	0.9	·	0.8	-1.9
O=C(CS(=O)c1ccc(C(F)(F)F)cc1[N+](=O)[O-])Oc1ccccc1 (stereo unspecified)	16.1	0.6	-0.9	88.0*
Cc1ccc(SC(=O)COc2ccccc2C)cc1	-8.5	-0.2	1.1	74.9*
Cc1ccc(SCCN2CCN(CCc3ccccc3)CCC2=O)cc1	·	·	·	12.9
CC(C)Cc1nnc(NC(=O)Nc2ccccc2)s1	0.5	0.2	0.1	70.0*
Cc1ccc(NC(=O)c2sccc2SCc2cccc(C(F)(F)F)c2)cc1	-22.5	-0.3	2.2	80.5*
O=c1[nH]c(CN2CCCCC2)nc2c1C1(CCCCC1)Cc1ccccc1-2	-11.3	-0.2	-0.2	-20.7
Clc1ccc(Cn2ncc3c(N4CCCCC4)ncnc32)cc1	-16.1	0.1	0.7	57.9
COC(=O)N/N=C/c1ccc(-c2cc(Cl)ccc2Cl)o1	8.0	-0.2	-1.1	-31.8
CCCCCCCCCCCCCCCC[n+]1ccc(C(N)=O)cc1	-4.9	-0.4	-0.2	70.4*
CC(C)c1ccc(C(C(=O)NC(C)(C)C)N(C(=O)CNC(=O)c2ccco2)c2cccnc2)cc1 (stereo unspecified)	-0.8	-0.2	-2.0	-5.7
CN(C)c1ccc(/C=N\Nc2nc(-c3ccccc3)cc(=O)[nH]2)cc1	2.2	-0.3	-1.6	88.9*
CCCCSc1nnc(CCCCCNC(=O)OC(C)(C)C)o1	11.8	-0.4	-0.3	79.5*
Brc1ccc(CSc2nnc(-c3ccccn3)n2Cc2ccco2)cc1	-18.2	-0.6	0.8	46.8
FC(F)(F)c1cc(Sc2ccccc2)nc(-c2ccccn2)n1	16.9	-0.2	1.2	71.2*
Cc1cccc(COCC(CC(C)C)N2CCN(C(=O)c3ccc(C(C)(C)C)cc3)CCC2=O)c1 (stereo unspecified)	14.3	-0.3	2.4	71.1*
Cc1noc(C)c1C(=O)Nc1sc2c(c1C(N)=O)CCCCC2	8.1	0.2	-1.6	91.3*
CC(C)CN1C(=O)/C(=C(/C#N)C(=O)NC2CCCCC2)c2ccccc21	14.3	-0.2	-1.5	92.0*
CC1(C(=O)Nc2cccc3ccccc23)CC1(Br)Br (stereo unspecified)	4.8	·	0.2	15.4
CC1(C)SC(=S)N(NC(=O)Nc2cccc3ccccc23)C1N(O)C(=O)Nc1ccccc1 (stereo unspecified)	-2.0	-0.5	1.6	100.4*
CCOc1cc2c(cc1C(C)(C)C)NC(=O)CS2	-7.7	-0.1	-0.7	84.7*
N#C/C(=C/c1ccc(-c2ccc(S(N)(=O)=O)cc2)o1)c1nc2ccccc2s1	-9.9	-0.5	0.7	88.7*
CCCOc1ccc(N2C(=O)CC(NCc3cccnc3)C2=O)cc1 (stereo unspecified)	-15.4	-0.2	0.2	1.8
COc1ccc2cc(-c3cc(C(=O)O)c4ccccc4n3)ccc2c1	-13.5	-0.4	-3.1	-5.1
SMILES	S1P4 antagonist	Hsp70 act	S1P4 ag	CHOP inhibitor
COc1cc(C)ccc1OCCOc1c(Cl)cc(Cl)cc1Cl	-9.8	-0.2	0.6	42.6
CCc1sc(C(=O)Nc2ccc(NC(C)=O)cc2)cc1C	-10.1	-0.1	0.8	13.9
CCc1cc2c3c(c(=O)oc2cc1O)CCCC3	7.7	0.2	0.2	89.9*
Cc1ccccc1OCC(O)CN1CCN(c2ccc(Cl)cc2)CC1 (stereo unspecified)	-2.0	·	0.0	82.0*
COc1cc(OC)c(/C=N/NC(=O)c2ccncc2)cc1Br	-0.3	-0.4	-1.3	9.7
Cc1ccccc1OCC(=O)N/N=C/c1ccncc1	-3.5	-0.1	2.6	-0.6
CCOC(=O)c1c(C)[nH]c(C(=O)OCC(=O)Nc2cc(Cl)ccc2OC)c1C	-18.2	-0.4	-1.9	77.7*
CCOC(=O)c1ccc(S(=O)(=O)Nc2cc(C(C)(C)C)no2)cc1	-6.7	0.1	-0.3	20.1
Cc1nc(N2CCCCC2)c2c(C)c(C(=O)Nc3ccccc3C(F)(F)F)sc2n1	3.4	-0.2	-0.8	70.6*

Screens: PubChem BioAssay, several laboratories
